Measurements taken from PubChem BioAssay AID743358 (Broad Institute, 2014).
Calls of active or inactive are those of the source.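 How the source made its calls: active means ATP signal drop in HepG2 cells with fitted half-maximal concentration at most twice the top tested dose; inconclusive means flat curve losing 30 to 70% signal, or poor fit; inactive means the rest.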

Test: HepG2 cell cytotoxicity, dose response, cytotoxicity control, luminescence, dry powder, set 9 (AID 743358)
Details: HepG2 viability, ATP luminescence, 72 h; series mostly up to 26 µM

| SMILES | outcome |
| --- | --- |
| COc1ccc(NC(=O)N2CC[C@@H]3[C@@H](CO)N(C)c4ccc(-c5ccc(F)cc5)cc4[C@@H]32)cc1 | inactive |
| CN1c2ccc(-c3ccc(F)cc3)cc2[C@H]2[C@H](CCN2C(=O)Nc2cc(F)ccc2F)[C@H]1CO | inactive |
| COc1ccccc1NC(=O)N1CC[C@@H]2[C@@H](CO)N(C)c3ccc(-c4cccc(F)c4)cc3[C@@H]21 | inactive |
| CC(=O)c1ccc(NCCNC(=O)c2ccc3c(c2)OCO3)cc1 | inactive |
| CC(=O)c1ccc(N2CCN(C(=O)c3ccccc3F)CC2)cc1 | inactive |
| CN1c2ccc(-c3ccc(F)cc3)cc2[C@H]2[C@H](CCN2C(=O)Nc2ccc(F)cc2)[C@H]1CO | inactive |
| CN1c2ccc(-c3cccc(F)c3)cc2[C@H]2[C@H](CCN2C(=O)Cc2ccccc2)[C@H]1CO | inactive |
| COc1ccccc1C(=O)N1CCN(c2ccc(C(C)=O)cc2)CC1 | inactive |
| CN1c2ccc(-c3ccc(F)cc3)cc2[C@H]2[C@H](CCN2C(=O)Cc2cccnc2)[C@H]1CO | inactive |
| COc1ccc(NC(=O)N2CC[C@@H]3[C@@H](CO)N(C)c4ccc(-c5cccc(F)c5)cc4[C@@H]32)cc1 | inactive |
| CC(=O)c1ccc(N2CCN(C(=O)c3ccc4c(c3)OCO4)[C@H](C)C2)cc1 | inactive |
| CNC(=O)c1ccc(N2CCN(C(=O)c3ccc4c(c3)OCO4)CC2)cc1 | inactive |
| COC(=O)c1ccc(N2CCN(C(=O)c3ccc4c(c3)OCO4)CC2)cc1 | inactive |
| CC(=O)c1ccc(N2CC3(CN(C(=O)c4ccc5c(c4)OCO5)C3)C2)cc1 | inactive |
